Source: PubChem BioAssay (NCI)
About 83,000 compounds went through this panel and 20% of them were active in at least one assay; those are over-represented in the sample as a whole.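 How to read the values: 0–100, growth inhibition (40 = 60% inhibited); 0, no net growth; -100 to 0, cell death (-40 = 40% of starting cells died; -100 = all dead).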 Values without a mark were called inactive. The source made the active and inactive calls. Rule for the calls: active = growth percent below 10; inactive = the rest.

Test system: LOX IMVI melanoma
Assay: NCI-60 one-dose screen, 48 h (100 = growth as untreated, 0 = no growth, -100 = all killed)
Conditions: 10 µM unless noted

Row | SMILES | growth
1 | C=CC(=O)N1CCC(Oc2cc3c(Nc4ccc(Cl)c(Cl)c4F)ncnc3cc2OC)CC1 | -66.1% (active)
2 | FC(F)(F)c1ccc(CNc2ccc(Cc3c[nH]c4ncc(Cl)cc34)cn2)cn1 | 15.2%
3 | O=S1(=O)OC(c2cc(Cl)c(O)c(Br)c2)(c2cc(Cl)c(O)c(Br)c2)c2ccccc21 | 96.5%
4 | CC(C)(C)OC(=O)N1CCC(O)[C@@H](O[Si](c2ccccc2)(c2ccccc2)C(C)(C)C)[C@H]1/C=C/c1ccccc1 (stereo partly specified) | 61.4%
5 | Cc1cn(-c2cc(NC(=O)c3ccc(C)c(Nc4nccc(-c5cccnc5)n4)c3)cc(C(F)(F)F)c2)cn1 | 44.1%
6 | Cc1cnc(Nc2ccc(OCCN3CCCC3)cc2)nc1Nc1cccc(S(=O)(=O)NC(C)(C)C)c1 | -79.4% (active)
7 | Cc1cccc(C)c1N1C(c2ccccc2)=NNC12C=CC(=O)c1c(O)cccc12 (stereo unspecified) | 7.95% (active)
8 | C=CC(=O)Nc1cccc(Nc2nc(Nc3ccc(N4CCN(C(C)=O)CC4)cc3OC)ncc2C(F)(F)F)c1 | 6.36% (active)
9 | COc1ccc(/C(C)=C(\c2ccc(Cl)cc2)c2ccc(OCCN3CCCCCC3)cc2)cc1 | 35.8%
10 | Cc1cc(C(=O)Nc2cc(Oc3ccc4nc(NC(=O)C5CC5)cn4n3)ccc2C)n(C)n1 | -20.1% (active)
11 | CO[C@H](C(=O)N[C@@H](CCCCNC(=O)OCc1ccccc1)C(=O)OC(C)(C)C)[C@@H]1Cc2cc3cc(OC4CC(OC5CC(O)C(O)C(C)O5)C(O)C(C)O4)c(C)c(O)c3c(O)c2C(=O)[C@H]1OC1CC(OC2CC(OC3CC(C)(O)C(O)C(C)O3)C(O)C(C)O2)C(O)C(C)O1 (stereo partly specified) | -62.8% (active)
12 | CCN(CCCOc1ccc2c(Nc3cc(CC(=O)Nc4cccc(F)c4)[nH]n3)ncnc2c1)CCOP(=O)(O)O | 42%
13 | CC/C=C\C[C@H]1C/C=C2/C(=O)C=C[C@@H]2C/C=C\CCCC(=O)O1 | -76.1% (active)
14 | Cc1cn(-c2cc(NC(=O)c3ccc(C)c(Nc4nccc(-c5cnccn5)n4)c3)cc(C(F)(F)F)c2)cn1 | 63.3%
15 | COc1cc2ncnc3c2cc1OCCCCCN(C)Cc1ccc(Br)cc1N3 | 32.8%
16 | C[C@@]1(C(=O)Nc2ccc(F)nc2)CCCN1c1nc(Nc2cc(C3CC3)[nH]n2)c2cccn2n1 | -35.5% (active)

Row | SMILES | growth
17 | C[C@]12O[C@H](C[C@]1(O)CO)n1c3ccccc3c3c4c(c5c6ccccc6n2c5c31)CNC4=O | -70.5% (active)
18 | CCN1CCN(CCCN(C[C@H]2Cc3ccccc3CN2)[C@H]2CCCc3cccnc32)CC1 | 74.3%
19 | COCc1c(-c2ccc(NC(=O)Nc3cc(C(F)(F)F)ccc3F)c(F)c2)c2c(N)ncnn2c1CN1CCOCC1 | -81.7% (active)
20 | COc1cc2cc(NCc3ccc(F)cc3)nc(C)c2cc1OC | 6.57% (active)
21 | CC(=O)C1=C(C)NC(SCc2nnc(-c3ccc(C)cc3)o2)=NC1c1ccc(F)cc1 (stereo unspecified) | 93.2%
22 | N#CC[C@H](C1CCCC1)n1cc(-c2ncnc3[nH]ccc23)cn1 | 55.3%
23 | Cc1ccc(-[n+]2c3cc(N)c(C)cc3nc3cc(C)c(Nc4ccccc4)cc32)cc1 | -100% (active)
24 | COc1cc2cc(NCc3ccc(Cl)cc3)nc(C)c2cc1OC | 5.76% (active)
25 | CC(=O)c1cnc2ccc(-c3cc(Cl)c(O)c(Cl)c3)nc2c1NC1CCC(CN(C)C)CC1 (stereo unspecified) | -61.2% [2.5 µM] (active)
26 | CCN(CC)c1cc2oc3cc(N)cc(=N)c-3nc2cc1C | -0.53% (active)
27 | CO[C@H]1C[C@@H]2CC[C@@H](C)[C@@](O)(O2)C(=O)C(=O)N2CCCC[C@H]2C(=O)O[C@H]([C@H](C)C[C@@H]2CC[C@@H](O)[C@H](OC)C2)CC(=O)[C@H](C)/C=C(\C)[C@@H](O)[C@@H](OC)C(=O)[C@H](C)C[C@H](C)\C=C/C=C/C=C/1C | 26.7%
28 | COc1cccc(NC(=O)Nc2ccc(Nc3ncnc4sc5c(c34)CCN(C(=O)CCl)C5)cc2)c1 | 94.1%
29 | CCN(CC)CCNC(=O)c1c(C)[nH]c(/C=C2\C(=O)Nc3ccc(F)cc32)c1C | -81.9% (active)
30 | CO[C@@H](C)Cn1c(=O)n(C)c2cnc3ccc(-c4cncc(C(C)(C)O)c4)cc3c21 | -33.8% (active)
31 | Cc1c(N)ccc(-c2ccc(N)c(C)c2S(=O)(=O)O)c1S(=O)(=O)O | 98.6%
